Whole data set: some 68,000 sequences, median “fluorescence intensity (a.u.)” near 9,100, cut for the highest 2% near 16,000. Shown is part of a subset that was picked to be rich in the highest values.
The sequences below were run against OsWRKY34 (Oryza sativa, UniProt Q0JBA9 1-250) (assay: protein-binding microarray (RPBM); PBS, 2% BSA, 51.3 ng/ul salmon testes DNA, 50 uM zinc acetate, 200 nM TF, 25 C, 1 h; high values mean tight binding). Conditions: protein: recombinant; tags: N-terminal polyhistidine and DsRed monomer fusion (pET32a); label: CyDye5-dUTP incorporated in the synthesized complementary strand; 3' TTTTT single-stranded linker to array surface; dsDNA, one strand shown.
In short: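 Per-feature fluorescence intensity (arbitrary units), read on an Axon 4000B scanner, is the binding signal. Transcription factors carrying an N-terminal polyhistidine tag and DsRed fusion were expressed in E. coli BL21-CodonPlus and purified on Ni–NTA. A custom Agilent array, made double-stranded by primer extension with Cy5-dUTP and blocked with 2% BSA, was incubated with 200 nM protein in PBS, 2% BSA, salmon testes DNA and 50 µM zinc acetate at 25 °C for 1 h and then washed.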

OsWRKY34, sequence (Q0JBA9 entry or part of it): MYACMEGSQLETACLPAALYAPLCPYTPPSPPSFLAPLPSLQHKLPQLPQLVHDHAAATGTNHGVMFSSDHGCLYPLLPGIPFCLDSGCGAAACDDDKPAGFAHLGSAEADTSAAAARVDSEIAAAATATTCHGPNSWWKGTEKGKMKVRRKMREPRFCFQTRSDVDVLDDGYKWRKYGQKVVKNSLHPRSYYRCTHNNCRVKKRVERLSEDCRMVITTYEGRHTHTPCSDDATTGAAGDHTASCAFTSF

How did the binding signal turn out when “CCCAACCTCGCCGTCGCCGTCGCCGTCGCCGCCGTCTCCGCGGAGTCACCTAGTGCAG” was run?
Its binding signal is 10000 fluorescence intensity (a.u.).

With “CGGTAGTGCGTTAGGTCTTCTCCAAGTCTCTTGGCTTTTACGGAGTCACCTAGTGCAG” as the sequence, how does the binding signal read?
Its binding signal is 11100 fluorescence intensity (a.u.).

Which binding signal does the source give for “GTCGTTGACTTTTTAACCACAACGTTTGACCATTCGTCTTCGGAGTCACCTAGTGCAG” here?
Its binding signal is 21800 fluorescence intensity (a.u.).

How did the binding signal turn out when “ATTTTAGGGGAGGGTTTTACTTAGCAACTTTCATCTTATTCGGAGTCACCTAGTGCAG” was run?
The binding signal was 15800 fluorescence intensity (a.u.).

Which binding signal does the source give for “AAGCGCCTGGTAGCGGAGAGTGGGAAAGAGCTGGCTGGCGCGGAGTCACCTAGTGCAG” here?
Its binding signal is 60400 fluorescence intensity (a.u.).

How did the binding signal turn out when “TCTCGATCTCCCCGCCTATTTATGCTCGTCTCGTCACCCGCGGAGTCACCTAGTGCAG” was run?
The binding signal was 8140 fluorescence intensity (a.u.).

“CCCACGCAGATCTCCGCTTTTTCCCGGCGGCAACCACGCCCGGAGTCACCTAGTGCAG” was tested. Which binding signal did it give?
Its binding signal is 10200 fluorescence intensity (a.u.).

With “GTGGGTTGGGCCAAAGAAAGGTAGGCTGAGTGGAGGGATGCGGAGTCACCTAGTGCAG” as the sequence, how does the binding signal read?
The binding signal was 10400 fluorescence intensity (a.u.).

“GCCGCCACCGCAACCTACCGCCGCCGCGGCAAGCCCAAGCCGGAGTCACCTAGTGCAG” was tested. Which binding signal did it give?
The binding signal was 8960 fluorescence intensity (a.u.).

With “CACACCATTTCCTTTTTCTTTAGAAAATATCACACTATCACGGAGTCACCTAGTGCAG” as the sequence, how does the binding signal read?
Its binding signal is 9060 fluorescence intensity (a.u.).

How did the binding signal turn out when “GCTTCGTTGGCTCCGTGAAACTGTCTCTCTCTCCCAACTCCGGAGTCACCTAGTGCAG” was run?
Its binding signal is 8030 fluorescence intensity (a.u.).

For “CCACGATCACATTCACCTCCCATCCCACGACGTTGCTCTCCGGAGTCACCTAGTGCAG”, which binding signal is on record?
The binding signal was 8850 fluorescence intensity (a.u.).

With “GTTTGACACCGTGGACTTTTTTAAATATGTTTGACCATTCCGGAGTCACCTAGTGCAG” as the sequence, how does the binding signal read?
The binding signal was 11800 fluorescence intensity (a.u.).

“ACTCTTGGTATGTTCTGCTTAGATACACTGTGTTGCTTGCCGGAGTCACCTAGTGCAG” was tested. Which binding signal did it give?
Its binding signal is 9380 fluorescence intensity (a.u.).

“GGCGGAGCTCGGGATGTGGGAGGAGGAGGGCTATTTATTCCGGAGTCACCTAGTGCAG” was tested. Which binding signal did it give?
The binding signal was 14400 fluorescence intensity (a.u.).

For “CACCTTCTTTTTCTCTCTCTCTCTCTCTCTCTTTCTCATCCGGAGTCACCTAGTGCAG”, which binding signal is on record?
The binding signal was 10300 fluorescence intensity (a.u.).

How did the binding signal turn out when “CCACCGCCCGCCGTCGTCTCTCTCTCTCTCTCTCTCTCTTCGGAGTCACCTAGTGCAG” was run?
Its binding signal is 9970 fluorescence intensity (a.u.).

“TGCGTTGACTTTATCTTCAAATTAATTATGTGCTAATAGGCGGAGTCACCTAGTGCAG” was tested. Which binding signal did it give?
The binding signal was 22300 fluorescence intensity (a.u.).

“CAGTGTATATTTCAGTGTATATTTGGTAGATTTGGTAGTACGGAGTCACCTAGTGCAG” was tested. Which binding signal did it give?
The binding signal was 8310 fluorescence intensity (a.u.).

“ACCGTCCTCCTCGTCACCCACCAGCTCGACTTCCTCCGCACGGAGTCACCTAGTGCAG” was tested. Which binding signal did it give?
Its binding signal is 8200 fluorescence intensity (a.u.).

With “GGATTGCCGGTTTTTGGTGTCCTTTTCGCATCAGCTTTAGCGGAGTCACCTAGTGCAG” as the sequence, how does the binding signal read?
The binding signal was 9120 fluorescence intensity (a.u.).

For “CAGTTTGAGTTTTTGTTAGTTATTTCGTTTATTTTTTTTTCGGAGTCACCTAGTGCAG”, which binding signal is on record?
Its binding signal is 12300 fluorescence intensity (a.u.).

Which binding signal does the source give for “GACTTTTCACGTAACGTTTGACCATTTATCTTATTTATAACGGAGTCACCTAGTGCAG” here?
The binding signal was 9970 fluorescence intensity (a.u.).

Which binding signal does the source give for “CTTATGTCTCACTAAATATTTACTTTTGCCATCGGCAAATCGGAGTCACCTAGTGCAG” here?
The binding signal was 8080 fluorescence intensity (a.u.).

How did the binding signal turn out when “ATTTTTGACGCCGTTGACTTTTTTTAAATATGTTTGACCGCGGAGTCACCTAGTGCAG” was run?
Its binding signal is 46900 fluorescence intensity (a.u.).

Which binding signal does the source give for “ACCCCACCTGTCAGACAACCCCACCGCCGCTTCGCTTCACCGGAGTCACCTAGTGCAG” here?
Its binding signal is 17300 fluorescence intensity (a.u.).

Which binding signal does the source give for “CCTCTTCGAAGCCGTGAAATCTCAGCCGTCCATCCATGATCGGAGTCACCTAGTGCAG” here?
The binding signal was 9040 fluorescence intensity (a.u.).

How did the binding signal turn out when “TTTTTTTTTCTTTTGGGGCGGAAGGAGTAGTATGGAGTTTCGGAGTCACCTAGTGCAG” was run?
The binding signal was 12300 fluorescence intensity (a.u.).

“TAGCTGTTTGGTCTTGCTGGTGGTGGTGGGTGAGTGTTGGCGGAGTCACCTAGTGCAG” was tested. Which binding signal did it give?
Its binding signal is 11200 fluorescence intensity (a.u.).

“TTCCTCTTCTCTTCTCGTCTCTTGTAGTAGTATATATTTACGGAGTCACCTAGTGCAG” was tested. Which binding signal did it give?
Its binding signal is 8430 fluorescence intensity (a.u.).

Which binding signal does the source give for “GCCAAGCCTTTTTCTTCTACTCTTTTTGGCATGGAACTCACGGAGTCACCTAGTGCAG” here?
The binding signal was 8350 fluorescence intensity (a.u.).

For “GGTCTTGCTAGTTGGCCATGTGAGAGTGAGACCGGGTCTCCGGAGTCACCTAGTGCAG”, which binding signal is on record?
Its binding signal is 50700 fluorescence intensity (a.u.).

Which binding signal does the source give for “CTGCGGCCCGGCGGGAGTGGGAGGGGCGGCGGGCCGGACCCGGAGTCACCTAGTGCAG” here?
Its binding signal is 9720 fluorescence intensity (a.u.).

Which binding signal does the source give for “GTGGGATTCGCCTGCTTGCTTGCTGGGGCCTTGGGAAATGCGGAGTCACCTAGTGCAG” here?
Its binding signal is 8230 fluorescence intensity (a.u.).

For “GTGGTGGCGGTGGAGGTGGAGGTGGAGGCGCCGTGGTGCGCGGAGTCACCTAGTGCAG”, which binding signal is on record?
Its binding signal is 12600 fluorescence intensity (a.u.).

For “ACCCACCACATCGACGCGACCACACTCCACACAAGCCATGCGGAGTCACCTAGTGCAG”, which binding signal is on record?
Its binding signal is 10100 fluorescence intensity (a.u.).

Which binding signal does the source give for “GCCATCAAGCTACGCCATTCAGCATTGCAACGACGACGTCCGGAGTCACCTAGTGCAG” here?
Its binding signal is 64300 fluorescence intensity (a.u.).

For “GTGGTGGGTGGTGGCCGCGCTGCTGCGCGGTGGGTCGCATCGGAGTCACCTAGTGCAG”, which binding signal is on record?
Its binding signal is 11400 fluorescence intensity (a.u.).

Which binding signal does the source give for “ACTTTCCTACACACAAACTTTCAACTTTTTCATCACATCGCGGAGTCACCTAGTGCAG” here?
The binding signal was 8900 fluorescence intensity (a.u.).

With “AAATTTGTATAGACGTTTGCTTTTAACTTAGTCCTAAATTCGGAGTCACCTAGTGCAG” as the sequence, how does the binding signal read?
Its binding signal is 9130 fluorescence intensity (a.u.).

How did the binding signal turn out when “TGAGTCTTCACAATCCCATGTCACATGATCATGTGATCTTCGGAGTCACCTAGTGCAG” was run?
The binding signal was 9860 fluorescence intensity (a.u.).

Which binding signal does the source give for “GTTTTTAATTTCGATAATATTTGATTCTGTTTTCGTGTCCCGGAGTCACCTAGTGCAG” here?
Its binding signal is 8930 fluorescence intensity (a.u.).

For “CCTGACGTGCTTCACCTCACCTGCTCATTTTTTATTTCCCCGGAGTCACCTAGTGCAG”, which binding signal is on record?
Its binding signal is 17300 fluorescence intensity (a.u.).

For “GGGTGTAATTTTTGTTTTACATGTACGGAATTTTTTACTCCGGAGTCACCTAGTGCAG”, which binding signal is on record?
The binding signal was 10800 fluorescence intensity (a.u.).
